Reference: PubChem BioAssay (EPA / NIEHS)
Some structures have more than one record in an assay (separate samples or runs), and their calls can disagree. The source made the active and inactive calls. How the source made its calls: active means hit-call score of the fitted dose curve at least 0.9, where 1 is the maximum; inactive means score below 0.9.

assay: ATG_AP_2_CIS: Attagene CIS-FACTORIAL HepG2 Assay for human Activator Protein 2 (AP-2) (AID 2282932); settings: HepG2 AP-2 cis-reporter, Attagene transcription factor profiling; actives raise or lower the signal
Method: ATG_CIS is a cell-based, multiplexed-readout assay that uses HepG2, a human liver cell line, with measurements taken at 24 hours after chemical dosing in a 24-well plate.ATG_AP_2_CIS is one of 52 assay component(s) measured or calculated from the ATG_CIS assay. It is designed to make measurements of mRNA induction, a form of inducible reporter, as detected with fluorescence intensity signals by Reverse transcription polymerase chain reaction (RT-PCR) and Capillary electrophoresis technology.Data from the assay component ATG_AP_2_CIS was analyzed into 1 assay endpoint. This assay endpoint, ATG_AP_2_CIS, was analyzed with bidirectional fitting relative to DMSO as the negative control and baseline of activity. Using a type of inducible reporter, measures of mRNA for gain or loss-of-signal activity can be used to understand the reporter gene at the transcription factor-level as they relate to the gene TFAP2A and TFAP2B and TFAP2D. Furthermore, this assay endpoint can be referred to as a primary readout, because this assay has produced multiple assay endpoints where this one serves a reporter gene function. To generalize the intended target to other relatable targets, this assay endpoint is annotated to the dna binding intended target family, where the subfamily is basic helix-turn-helix leucine zipper.
Human liver HepG2 cells are transiently transfected with multiple reporter transcription units (MRTUs) in 6-well plates using FuGene 6 reagent (Roche; 3 ml FuGene/1 mg DNA). The MRTU constructs are regulated by a cis-regulating element (promoter). […] A major difference between the CIS and TRANS system is that in CIS activities of endogenous TFs are measured, whereas the TRANS assay evaluates changes in activities of exogenous, chimeric NR-Gal4 proteins. […] At the end of 24 hour incubation, total RNA was isolated using TriZol reagent (Invitrogen). The isolated RNA is then reverse-transcribed using oligo(dT) primer and Mo-MLV reverse transcriptase (Invitrogen) with DNAse I (Ambion) treatment for 30 min. The one-tenth of the produced cDNA was amplified by PCR using Taq DNA polymerase (Invitrogen) and two reporter sequence-specific primers. The PCR products were fluorescently labeled by primer extension with 6-arboxyfluorescein (6-FAM) 5'-labeled reporter sequence-specific primer (2 min at 95 C, 20 s at 68 C and 10 min at 72 C) and these products were digested with 5U of HpaI (New England Biolabs) for 2h at 37 C. The fragments were purified using Qiaquick PCR columns (Qiagen), analyzed on an ABI 3130xL genetic analyzer (Applied Biosystems) with peak positions identified by using a set of X-rhodamine (ROX)-labeled MapMarker1000 molecular weight standards (BioVentures). The raw capillary electrophoresis data was processed using Attagraph software (Attagene).

Row | Structure (SMILES) | outcome | AC50
1 | CCC(=O)OCCc1ccccc1 | inactive | –
2 | OCC(F)(F)C(F)(F)C(F)(F)C(F)F | inactive | –
3 | CCCCCCOC(=O)c1ccccc1 | inactive | –
4 | FC1CC(F)(F)C(F)(F)C1(F)F (stereo not given) | inactive | –
5 | FC(F)(F)C(F)(F)C(F)(F)C(F)(F)C(F)(F)C(F)(F)CC1CO1 (stereo not given) | inactive | –
6 | O=S(=O)(O)c1ccc2ccccc2c1 | inactive | –
7 | CCCCCCCCCCCCCCCC[N+](C)(C)Cc1ccccc1 | – | 51.9 µM (active)
8 | FC(F)(F)C(F)(F)C(F)(F)CI | inactive | –
9 | O=C(O)C(F)(F)C(F)(F)C(F)(F)C(F)(F)F | inactive | –
10 | CC(C)OC(=O)c1ccccc1C(=O)OC(C)C | inactive | –
11 | FC(F)(I)C(F)(F)C(F)(F)C(F)(F)I | inactive | –
12 | CCCCCCCCC(F)(F)C(F)(F)C(F)(F)C(F)(F)C(F)(F)C(F)(F)F | inactive | –
13 | CC/C=C\CCOC(C)=O | inactive | –
14 | O=C(O)C(F)(F)C(F)(F)C(F)F | inactive | –
15 | O=C(CC(=O)C(F)(F)C(F)(F)F)C(F)(F)F | inactive | –
16 | FC(F)(F)C(F)(F)C(F)(F)C(F)(F)CCI | inactive | –
17 | CN(C)Cc1ccccc1O | inactive | –
18 | CCO[Si](CCC(F)(F)C(F)(F)C(F)(F)C(F)(F)C(F)(F)C(F)(F)F)(OCC)OCC | inactive | –
19 | O=S(=O)(OCC(F)F)C(F)(F)F | inactive | –
20 | C=C(C)C(=O)OCCC(F)(F)C(F)(F)C(F)(F)C(F)(F)C(F)(C(F)(F)F)C(F)(F)F | inactive | –

Row | Structure (SMILES) | outcome | AC50
21 | O=C(O)C(F)(F)C(F)(F)C(F)(F)C(F)(F)C(F)(F)C(F)(F)C(F)(F)C(F)(F)C(F)(F)C(F)(F)C(F)(F)C(F)(F)C(F)(F)F | inactive | –
22 | OCCCC(F)(F)C(F)(F)C(F)(F)F | inactive | –
23 | O=P(O)(O)OCCC(F)(F)C(F)(F)C(F)(F)C(F)(F)C(F)(F)C(F)(F)F | inactive | –
24 | CC(C)=CCCC(C)CCOC(=O)C(C)C (stereo not given) | inactive | –
25 | O=C(O)C(F)(F)C(F)(F)C(F)(F)C(F)(F)C(F)(F)C(F)(F)C(F)(F)C(F)(F)C(F)(F)C(F)(F)C(F)(F)C(F)(F)F | inactive | –
26 | CCCCCC=O | inactive | –
27 | Nc1ccc(Oc2cccc(Oc3ccc(N)cc3)c2)cc1 | inactive | –
28 | O=C(O)C(F)(F)C(F)(F)C(F)(F)C(F)(F)C(F)(F)C(F)(F)C(F)(F)C(F)(F)Cl | inactive | 83.2 µM (active)
29 | CCN(Cc1cccc(S(=O)(=O)O)c1)c1ccc(C(=C2C=CC(=[N+](CC)Cc3cccc(S(=O)(=O)O)c3)C=C2)c2ccc(O)cc2S(=O)(=O)[O-])cc1 | inactive | –
30 | CCCCCCC(C)OC(=O)CCCCC(=O)OC(C)CCCCCC (stereo not given) | inactive | –
31 | Nc1ccc(S(=O)(=O)Nc2nccs2)cc1 | inactive | –
32 | O=C(O)C(F)(OC(F)(F)C(F)(OC(F)(F)C(F)(F)C(F)(F)F)C(F)(F)F)C(F)(F)F (stereo not given) | inactive | –
33 | CCCCCCCOC(=O)c1ccccc1C(=O)OCCCCCCC | inactive | –
34 | CC(CCl)OP(=O)(OC(C)CCl)OC(C)CCl (stereo not given) | inactive | –
35 | FC(F)(F)C(F)(F)CNCC(F)(F)C(F)(F)F | inactive | –
36 | C=C(C)C(=O)OCC(F)(F)C(F)(F)C(F)(F)F | inactive | –
37 | CCCCOc1ccc(N)cc1 | inactive | –
38 | Cc1cccc(N(C)C)c1 | inactive | –
39 | O=S(=O)(OCCOC(F)(F)F)C(F)(F)F | inactive | –
